These results are taken from PubChem BioAssay AID708 (SRMLSC, 2007).

In all, about 65,000 compounds went through this assay and fewer than 10 were called active.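 The calls were made as follows: active = at 10 µM dose, initial 340 nm absorbance at least 2 fold that of control wells; inactive = change under 2 fold.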 Not all results are given here.

The nature of this experiment: compound light absorbance at 340 nm, profiling panel, artefact control, biochemical, MLSMR library, data from PS, PMK, MK assays (AID 708).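 Also: initial absorbance extrapolated from kinetic A340 decline of NADH oxidation.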 The note with it: compound absorbance at 340 nm, fold over control; at 10 µM; active compounds read high.
`CCCCCN(C(=O)NC(=O)Nc1ccccc1C)S(C)(=O)=O`: the fold change is 1 (inactive).

As to `CCNc1nc(N)nc(Oc2ccc(OCC)nn2)n1`, the fold change is 1.07 (inactive).

On to `CCOC(=O)CSc1nncc2ccc(OC)c(OC)c12`, for which the fold change was 1.07 (inactive).

On to `CCN(CC)S(=O)(=O)c1cc(C(=O)Nc2ccccn2)ccc1C`, for which the fold change was 1.09 (inactive).

Turning to `Cc1c2cnn(-c3ccccc3)c(=O)c2c(C)n1CCCC(=O)N1CCN(C)CC1`, the fold change is 1.06 (inactive).

Consider `CNC(=O)c1cc2c(ccc3ccccc32)oc1=N`, for which the fold change was 1.04 (inactive).

Regarding `CSc1ncccc1C(=O)OCC(=O)N1CCOCC1`, the fold change was 1.01 (inactive).

In the case of `COc1ccc(-c2cn3ccsc3n2)cc1`, the fold change was 1 (inactive).

For the compound `CCCn1c(C(O)c2ccc(OCC)cc2)nc2ccccc21` (configuration not stated), the fold change is 1.02 (inactive).

`O=C(NCc1ccco1)C1CCCN(S(=O)(=O)c2cccc3nonc23)C1` (configuration not stated): the fold change was 1.03 (inactive).

Regarding `CCn1nc(NC(=O)c2ccco2)c2cc3ccc(C)cc3nc21`, the fold change is 1.07 (inactive).

Take `Cc1ccc(-n2nc(-c3ccco3)cc2C(=O)NCc2cccnc2)cc1`: the fold change is 0.99 (inactive).

On to `COc1ccc(C2CC(c3ccc(C)cc3)Nc3nc(N)nn32)cc1` (configuration not stated), for which the fold change is 1.02 (inactive).

On to `Cc1ccc(C(=O)Nc2nnc(-c3ccncc3)s2)o1`, for which the fold change was 1.33 (inactive).

On to `CN(CCC#N)c1ncnc2scc(-c3ccccc3)c12`, for which the fold change was 1.03 (inactive).

For `COc1ccc(C2CC(c3ccc(C)cc3)Nc3ncnn32)cc1` (configuration not stated), the fold change was 0.99 (inactive).

`CSc1nsc(SC)c1NC(=O)OC1CCCCC1`: the fold change is 1.03 (inactive).

As for `Cc1ccc(NC2=NC(c3ccccc3)n3c(nc(C)cc3=O)N2)cc1` (configuration not stated), the fold change is 1.01 (inactive).

Turning to `Cc1ccc(C2c3c(oc4ccc(C)cc4c3=O)C(=O)N2CCCN2CCOCC2)cc1` (configuration not stated), the fold change was 1.07 (inactive).

As to `Cc1occc1C(=O)Nc1nnc(-c2ccncc2)s1`, the fold change was 1.18 (inactive).

As for `CCn1c(SCC(=O)NCc2ccco2)nnc1-c1ccc(N)cc1`, the fold change was 1.03 (inactive).

With `COc1cccc(OCCOc2cccc(/C=N/n3cnnc3)c2)c1`, the fold change is 1.05 (inactive).

Regarding `C=CCn1c(CC(=O)Nc2cccc(OC)c2)nnc1SCC(=O)NC1CCCCC1`, the fold change was 1.04 (inactive).

As for `Cc1ccc(NC(=O)CS(=O)CC(=O)N(c2ccccc2)C(C)C(=O)NC2CCCC2)cc1` (configuration not stated), the fold change is 0.99 (inactive).

Turning to `CCCOc1ccccc1-c1nc(SCCC(=O)O)n[nH]1`, the fold change is 1 (inactive).

Turning to `O=c1cccc(-c2ccc(Br)cc2)o1`, the fold change is 1.07 (inactive).

With `CN1C(C)(C)CC(NC(=O)CCC(=O)NC2CC(C)(C)N(C)C(C)(C)C2)CC1(C)C`, the fold change was 1.05 (inactive).

With `Cc1ccc(S(=O)(=O)NCc2csc(C)n2)c(C)c1`, the fold change is 0.97 (inactive).

With `CCOC(=O)c1ccccc1NC(=O)CC1Nc2ccccc2NC1=O` (configuration not stated), the fold change is 1.07 (inactive).

Turning to `O=C(CCCOc1ccccc1)Nc1cccc(C(=O)O)c1`, the fold change is 1.03 (inactive).

Turning to `O=P(c1cccs1)(c1cccs1)c1cccs1`, the fold change is 1.01 (inactive).

Consider `Cc1nnc(SCc2ccc(C(=O)c3ccc(Cl)cc3)o2)n1-c1ccccc1`, for which the fold change is 1.14 (inactive).

`c1csc(-c2cn3c(n2)SCC3)c1`: the fold change was 1.03 (inactive).

`COc1ccc(OCc2cccc(C(=O)N3CCCC3)c2)cc1`: the fold change was 0.98 (inactive).

For `CCCC(=O)C1=C(N(C)c2ccccc2)CC(C)(C)C(C(=O)OC)C1=O` (configuration not stated), the fold change is 1.04 (inactive).

As to `c1ccc(-c2nnc(SCc3nc4ccccc4[nH]3)o2)cc1`, the fold change is 1 (inactive).

In the case of `CC(=O)c1cccc(NC(=O)N2CCCC2C(=O)NCCC(C)C)c1` (configuration not stated), the fold change was 1 (inactive).

Regarding `Cc1ccccc1S(=O)(=O)Cc1ccc(C(=O)NCCN2CCCCC2C)o1` (configuration not stated), the fold change is 0.98 (inactive).

For the compound `CCOc1ccc(C2C(C(=O)O)c3ccccc3C(=O)N2CCN2CCOCC2)cc1` (configuration not stated), the fold change was 1.01 (inactive).

`Cc1ccccc1OCCC(=O)Nc1c(C)n(C)n(-c2ccccc2)c1=O`: the fold change is 1.04 (inactive).

Turning to `COc1ccccc1NC1=NC(c2ccc(Cl)cc2)N=C(N)N1` (configuration not stated), the fold change was 1.01 (inactive).

Turning to `CC1CN(C(=O)CN2C(=O)NC(C)(c3ccccc3)C2=O)CC(C)O1` (configuration not stated), the fold change is 1.02 (inactive).

For the compound `CCC(C)Sc1nc(C)nc2c1c(=O)n(C)c(=O)n2C` (configuration not stated), the fold change was 1.03 (inactive).

For `CCNc1nc(NCC)nc(N(C)n2cnnc2)n1`, the fold change is 1.02 (inactive).

In the case of `CC(C)c1cc(C(=O)O)on1`, the fold change was 0.99 (inactive).

For the compound `O=C(CCCC(=O)N(CC(=O)NC1CCCC1)Cc1ccccc1Cl)Nc1ccccn1`, the fold change is 1.01 (inactive).

As for `O=C(CCN1C(=O)C2C3C=CC(C3)C2C1=O)Nc1ccccc1F` (configuration not stated), the fold change was 0.99 (inactive).

For the compound `COc1ccc(OC)c(C(c2nnnn2C(C)(C)C)N2CCc3ccccc3C2)c1` (configuration not stated), the fold change is 1.04 (inactive).

Regarding `O=C(OCC(=O)N1CCN(C(=O)c2ccco2)CC1)c1ccccc1Cc1ccccc1`, the fold change was 1 (inactive).

`CC(C)CCNC(=O)CCNS(=O)(=O)c1ccc(Cl)cc1`: the fold change is 0.97 (inactive).

As to `Cc1cc(/C=N/n2cnnc2)c(C)n1-c1cccc(C(=O)O)c1`, the fold change was 1.11 (inactive).

In the case of `O=C(CNCCO)NC12CC3CC(CC(C3)C1)C2`, the fold change was 1.03 (inactive).

Turning to `CCN(c1ccccc1)S(=O)(=O)c1ccc(N)cc1`, the fold change is 1.02 (inactive).

Regarding `CC(=O)NS(=O)(=O)c1ccccc1`, the fold change was 1 (inactive).

For `CCC(CC)c1nnc(NS(=O)(=O)Cc2ccccc2)s1`, the fold change was 1.04 (inactive).

For `CCOc1cc(S(=O)(=O)NC2CC(C)(C)NC(C)(C)C2)ccc1F`, the fold change was 1.05 (inactive).

For the compound `O=C1CCCC(O)=C1C=NCCc1ccccc1`, the fold change was 0.99 (inactive).

With `O=C(Nc1cc(=O)[nH]c2ncnn12)c1ccccc1Cl`, the fold change is 0.98 (inactive).

In the case of `Cn1c2c(c(=O)n(C)c1=O)C(c1ccc(O)cc1)Nc1ccccc1O2` (configuration not stated), the fold change was 1 (inactive).

`Cc1occc1C(=O)N1CCCc2ccccc21`: the fold change was 1.01 (inactive).

As for `COc1ccc(C2SCCN2S(=O)(=O)c2ccccc2)cc1OC` (configuration not stated), the fold change was 0.98 (inactive).

Turning to `Cc1cc(C)cc(N(C(C)C(=O)Nc2c(C)n(C)n(-c3ccccc3)c2=O)S(C)(=O)=O)c1` (configuration not stated), the fold change is 1.05 (inactive).

As to `Cn1nnnc1SCC(=O)N1CCN(Cc2ccccc2)CC1`, the fold change is 1.01 (inactive).

Consider `CC(=O)Nc1cc(C(=O)O)ccc1S(=O)(=O)c1ccc(Cl)cc1`, for which the fold change is 1.03 (inactive).

As to `CCC1CCCCN1CCNS(=O)(=O)c1ccc2c(c1)CCN2C(C)=O` (configuration not stated), the fold change is 1.03 (inactive).

For `O=C(CSc1nnc(-c2ccoc2)o1)N1CCOCC1`, the fold change is 1.05 (inactive).

As to `COc1cc(OC)cc(C(=O)NCCSCc2ccco2)c1`, the fold change was 1.02 (inactive).

`CC(=O)NC1CC2CCCC(C1)N2CC(=O)Nc1ccccc1` (configuration not stated): the fold change is 1 (inactive).

Consider `COc1cc2[nH]c(=O)n(CCC(=O)NC3CCN(Cc4ccccc4)CC3)c(=O)c2cc1OC`, for which the fold change was 1.06 (inactive).

For `COC(=O)c1ccc(/C=N\n2c(C)nnc2C)cc1`, the fold change was 1.02 (inactive).

For the compound `O=C(COc1ccccc1Cl)Nn1cnnc1`, the fold change is 1.08 (inactive).

As for `Cc1cc(-n2nc(C)cc2C)n2ncc(-c3ccccc3)c2n1`, the fold change was 1.03 (inactive).

Consider `CCOC(=O)c1c(CN2CCOCC2)n(-c2ccccc2)c2ccc(O)cc12`, for which the fold change was 0.98 (inactive).

On to `Cc1ccc2nc(S(=O)(=O)O)[nH]c2c1`, for which the fold change was 1.02 (inactive).

On to `CC(=O)c1cc(C#N)c(SCC(=O)C(C)(C)C)nc1C`, for which the fold change is 1.07 (inactive).

For `CC(=C1C(=O)c2ccccc2C1=O)N1CCN(c2ccccn2)CC1`, the fold change was 1.15 (inactive).

As for `CCS(=O)(=O)NCCc1ccc(OC)c(OC)c1`, the fold change is 1.02 (inactive).

With `CCOC(=O)COc1ccc(Cl)cc1C1NC(=O)NC(C)=C1C(C)=O` (configuration not stated), the fold change is 1.05 (inactive).

For the compound `COc1ccc(-c2ccc(-c3noc(-c4ccncc4)n3)c(OC)n2)cc1`, the fold change was 1.09 (inactive).

For `CSc1nc(O)c(Cc2ccccc2)c(=O)[nH]1`, the fold change is 1 (inactive).

For the compound `COc1ccccc1N1CCN(C(=O)c2c(-c3c(Cl)cccc3Cl)noc2C)CC1`, the fold change is 0.98 (inactive).

As for `Cc1cccc(OCc2nnc(SCC(=O)N3CCN(C(=O)c4ccco4)CC3)n2C)c1C`, the fold change was 1.02 (inactive).

Take `COCCn1nnnc1CN1CCC(NC(=O)Nc2cccc(OC)c2)CC1`: the fold change was 1 (inactive).

Take `CC(=O)c1c(N2CCOCC2)nc(=S)n(Cc2ccccc2)c1C`: the fold change is 1.06 (inactive).

Regarding `COc1cc(CO)c(C2(CO)CCCC2)cc1OC`, the fold change is 1.04 (inactive).

Consider `CCOC(=O)C1=C(O)CSC1=Nc1cccc(Cl)c1`, for which the fold change is 1.02 (inactive).

As for `CCOC(=O)c1ccc2[nH]c(C)c(CN3CCN(C)CC3)c(=O)c2c1`, the fold change is 1 (inactive).

Regarding `Cc1nn(-c2ccccc2)c(CC(C)(C)C(=O)O)c1C(=O)O`, the fold change was 1.02 (inactive).

For the compound `COc1ccc2c(c1OC)C(=O)N(c1ncn[nH]1)C2`, the fold change is 1.04 (inactive).

Turning to `CC(C)(C)NC(=O)C(c1ccncc1)N(C(=O)CNC(=O)c1ccco1)c1ccc2c(c1)OCO2` (configuration not stated), the fold change is 0.98 (inactive).

Take `COc1ccc(N2C(=O)C3CCCN3C2c2cc(OC)c(OC)cc2OC)cc1` (configuration not stated): the fold change is 1.01 (inactive).

Consider `O=C1c2ccccc2C(O)N1Cc1ccccc1Cl` (configuration not stated), for which the fold change is 1.03 (inactive).

On to `COc1cccc(C(=O)Nc2c3c(nn2-c2cccc(C)c2C)CS(=O)(=O)C3)c1OC`, for which the fold change was 1.01 (inactive).

For the compound `CCC(=O)N1CCc2cc(S(=O)(=O)NC(C(=O)N3CCc4ccccc4C3)C(C)C)ccc21` (configuration not stated), the fold change was 1 (inactive).

In the case of `CCOc1cc(C(=O)N2CCc3cc(OC)c(OC)cc3C2)ccc1OC(F)F`, the fold change was 0.97 (inactive).

In the case of `O=C(Nc1cnn(Cc2ccc(Cl)cc2)c1)C1CCCC1`, the fold change is 1.03 (inactive).

`c1cc(-n2cnnn2)ccc1NC1=NCCC1`: the fold change is 1.01 (inactive).

Turning to `O=C(C1CCCO1)N(Cc1ccccc1)c1ccccc1` (configuration not stated), the fold change was 1.03 (inactive).

Take `CC(C)OC(=O)C(C#N)c1nc2ccccc2nc1N1CCN(Cc2ccc3c(c2)OCO3)CC1` (configuration not stated): the fold change was 1.02 (inactive).

For the compound `CCN1CCN(C(=O)c2ccccc2N(C)S(=O)(=O)c2ccc(C)cc2)CC1`, the fold change was 1.05 (inactive).

Consider `COc1c(O)cccc1-c1nnn(CCC(=O)OCC(=O)c2ccccc2)n1`, for which the fold change is 1.01 (inactive).

Regarding `CS(=O)(=O)N(C(=O)NC(=O)NC1CCS(=O)(=O)C1)C1CCCCC1` (configuration not stated), the fold change is 1.04 (inactive).
